According to PubChem BioAssay (EPA / NIEHS):
Values joined by “and” are separate entries in the source; they are usually repeats but may differ in a detail not shown here. Equal values may be shown once. Inconclusive results are not listed. Some structures have more than one record in an assay (separate samples or runs), and their calls can disagree. Active and inactive are the calls of the source. The calls were made as follows, unless noted: active = hit-call score of the fitted dose curve at least 0.9, where 1 is the maximum; inactive = score below 0.9.

Key:
[1] = BSK_BT_PBMCCytotoxicity: PBMC Cytotoxicity Assessment in the BioMAP Diversity Plus: BT Assay (AID 2284225); conditions: primary human B cells with PBMC;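 also: PBMC viability measured by Alamar Blue dye reduction fluorescence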
Procedure, shortened: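 PBMC (75,000/well) pretreated with compound 1 h, then activated with SEB and TSST-1 (20 ng/mL each final), incubated 90 h; Alamar Blue added 6 h, fluorescence read at 546/580 nm. Fitted relative to DMSO.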

[2] = read-out: Secreted IgG (sIgG), gene 3500; assay: BSK_BT_sIgG: BioMAP Diversity Plus: BT Assay for Secreted IgG (sIgG) Biomarker Activity (AID 2284226); conditions: primary human B cells with PBMC
Procedure, shortened: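 Read-out: ELISA for secreted IgG after 24 h of chemical exposure in a B cell plus PBMC co-culture. Values reflect upward-direction fitting against DMSO negative controls.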

[3] = BSK_BT_Bcell_Proliferation: Viability Assessment in the BioMAP Diversity Plus: BT Assay for B cell Proliferation (AID 2284227); conditions: primary human B cells with PBMC
Procedure, shortened: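 Read-out is absorbance at 560 nm from sulforhodamine B staining of total protein, reflecting relative cell numbers in a human B cell and PBMC co-culture after 72 h of chemical exposure. Values were referenced to DMSO.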

[4] = read-out: Interleukin 6 (IL6), IL6 (gene 3569); assay: BSK_BT_xIL6: BioMAP Diversity Plus: BT Assay for Interleukin 6 (IL6) Biomarker Activity (AID 2284228); conditions: primary human B cells with PBMC
Procedure, shortened: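 IL-6 secretion measured (Luminex xMAP) in human primary B cell + PBMC co-culture at 24 h of chemical exposure; DMSO served as negative control and activity baseline, with curves fitted for increase.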

[5] = read-out: Interleukin 17A (IL17A), IL17A (gene 3605); assay: BSK_BT_xIL17A: BioMAP Diversity Plus: BT Assay for Interleukin 17A (IL17A) Biomarker Activity (AID 2284229); conditions: primary human B cells with PBMC
Procedure, shortened: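 Human primary B cells plus PBMC, treated 24 h with chemicals; supernatant IL-17A quantified on Luminex xMAP beads. Gain of signal over DMSO control scored as activity.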

[6] = read-out: Vascular cell adhesion molecule 1 (VCAM1), VCAM1 (gene 7412); assay: BSK_MyoF_VCAM1: BioMAP Diversity Plus: MyoF Assay for Vascular cell adhesion molecule 1 (VCAM1) Biomarker Activity (AID 2284231); conditions: primary human lung fibroblasts
Procedure, shortened: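 VCAM-1 levels, lung fibroblasts, ELISA, 24 h exposure, increase scored relative to DMSO.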

[7] = read-out: Tumor necrosis factor (Homo sapiens) (UniProt P01375); assay: BSK_BT_xTNFa: BioMAP Diversity Plus: BT Assay for Tumor necrosis factor alpha (TNF-alpha) Biomarker Activity (AID 2284230); conditions: primary human B cells with PBMC
Procedure, shortened: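 Human primary co-culture of B cells and peripheral blood mononuclear cells; TNF-alpha in supernatant, 24 h post-dose, Luminex multiplex; DMSO = baseline.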

[8] = CCTE_Mundy_HCI_hNP1_Pro_ResponderAvgInten: CCTE's Proliferation Assay in human neuroprogenitor cells, Mundy Lab (AID 2284224; active = hit-call score of the fitted dose curve at least 0.9, where 1 is the maximum;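 also: human neural progenitor cells hNP1 derived from WA09 embryonic stem cells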)
Procedure, shortened: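 Human neuroprogenitors (hNP1, WA09 lineage) receive test chemical after 40 to 44 hours of attachment. A four-hour BrdU pulse begins twenty hours later, followed by fixation and high content imaging; signal is referenced to DMSO controls.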

Measured: AC50

Chain of Tumor necrosis factor (Homo sapiens) (P01375 whole entry, looked up): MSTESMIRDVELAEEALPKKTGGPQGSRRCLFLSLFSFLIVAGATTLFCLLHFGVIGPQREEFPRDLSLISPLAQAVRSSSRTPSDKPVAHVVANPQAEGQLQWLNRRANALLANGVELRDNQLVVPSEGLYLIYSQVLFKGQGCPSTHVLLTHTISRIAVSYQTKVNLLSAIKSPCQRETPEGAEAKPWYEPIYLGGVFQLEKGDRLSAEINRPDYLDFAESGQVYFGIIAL

C=CC(=O)OCC(F)(F)C(F)(F)C(F)(F)C(F)(F)C(F)(F)C(F)(F)C(F)(F)F
inactive: [1] | [2] | [3] | [4] | [5] | [6]
active: [1] 14 µM

Cc1ccc(S(=O)(=O)OCC(F)(F)C(F)(F)C(F)(F)C(F)(F)C(F)(F)C(F)F)cc1
inactive: [1] | [2] | [3] | [4] | [5] | [6]
active: [2] 41.7 µM

FC(F)(I)C(F)(F)C(F)(F)C(F)(F)I
active: [1] 49.7 µM and 47.7 µM and 47.2 µM | [2] 45.7 µM and 46.4 µM and 56.3 µM | [3] 52.2 µM and 54.9 µM and 48.7 µM | [4] 46.3 µM and 55.2 µM and 45.9 µM | [5] 42.1 µM and 50.4 µM and 39.2 µM | [7] 48.3 µM and 46.1 µM and 46 µM | [6] 52.7 µM and 45.4 µM and 45.5 µM

CC(C)(C)C(=O)CC(=O)C(F)(F)C(F)(F)C(F)(F)F
not listed: [7]
inactive: all other assays above

O=S(=O)(OCC(F)F)C(F)(F)F
not listed: [7] | [8]
inactive: all other assays above

FC(F)(F)C(F)(F)C(F)(F)C(F)(F)C(F)(F)C(F)(F)CC1CO1 (stereo unspecified)
not listed: [7] | [8]
inactive: all other assays above

O=C(O)C(F)(F)C(F)(F)C(F)(F)C(F)(F)C(F)(F)C(F)(F)C(F)(F)C(F)(F)C(F)(F)C(F)(F)C(F)(F)C(F)(F)F
not listed: [7] | [8]
inactive: all other assays above

FC1CC(F)(F)C(F)(F)C1(F)F (stereo unspecified)
not listed: [8]
inactive: all other assays above

C=C(C)C(=O)OCCC(F)(F)C(F)(F)C(F)(F)C(F)(F)C(F)(C(F)(F)F)C(F)(F)F
not listed: [7] | [8]
inactive: all other assays above

CCCCCCCCC(F)(F)C(F)(F)C(F)(F)C(F)(F)C(F)(F)C(F)(F)F
not listed: [7] | [8]
inactive: all other assays above

C#C[C@]1(O)CC[C@H]2[C@@H]3CCc4cc(OC)ccc4[C@H]3CC[C@@]21C
inactive: [1] | [4] | [5] | [6]
active: [2] 7.71 µM | [3] 29.6 µM

O=C(O)C(F)(OC(F)(F)C(F)(OC(F)(F)C(F)(F)C(F)(F)F)C(F)(F)F)C(F)(F)F (stereo unspecified)
not listed: [8]
inactive: all other assays above

O=C(O)C(F)(F)C(F)(F)C(F)(F)C(F)(F)C(F)(F)C(F)(F)C(F)(F)C(F)(F)Cl
active: [1] 20.5 µM and 22.2 µM | [3] 8.64 µM and 37.3 µM | [6] 43.5 µM and 23.5 µM
not listed: [8]
inactive: all other assays above

CCCCCCCOC(=O)c1ccccc1C(=O)OCCCCCCC
active: [2] 13.3 µM
not listed: [7] | [8]
inactive: all other assays above

CCO[Si](CCC(F)(F)C(F)(F)C(F)(F)C(F)(F)C(F)(F)C(F)(F)F)(OCC)OCC
not listed: [7] | [8]
inactive: all other assays above

O=C(O)C(F)(F)C(F)(F)C(F)(F)C(F)(F)F
not listed: [7] | [8]
inactive: all other assays above

C=CC(=O)OCC(F)(F)C(F)(F)C(F)(F)C(F)(F)COC(=O)C=C
active: [1] 11.3 µM and 11.2 µM | [2] 10.5 µM and 7.38 µM | [3] 13.7 µM and 12 µM | [4] 12.3 µM and 10.4 µM | [5] 7.14 µM and 8.58 µM | [6] 9.29 µM and 10.5 µM

O=C(O)C(F)(F)C(F)(F)F
not listed: [7] | [8]
inactive: all other assays above

Nc1ccc([N+](=O)[O-])cc1O
not listed: [8]
inactive: all other assays above

O=C(O)C(F)(OC(F)(F)C(F)(OC(F)(F)C(F)(OC(F)(F)C(F)(F)C(F)(F)F)C(F)(F)F)C(F)(F)F)C(F)(F)F (stereo unspecified)
not listed: [7] | [8]
inactive: all other assays above

O=S(=O)(OCCOC(F)(F)F)C(F)(F)F
not listed: [7] | [8]
inactive: all other assays above

CCCCNc1ccccc1
not listed: [8]
inactive: all other assays above

O=C(Cl)C(F)(F)C(F)(F)C(F)(F)C(F)(F)C(F)(F)C(F)(F)C(F)(F)C(F)(F)F
active: [6] 27.2 µM and 45.4 µM and 44.1 µM
not listed: [7] | [8]
inactive: all other assays above

C=CC(F)(F)C(F)(F)C(F)(F)C(F)(F)C(F)(F)C(F)(F)C(F)(F)C(F)(F)F
not listed: [7] | [8]
inactive: all other assays above

FC(F)(F)C(F)(F)C(F)(F)N(C(F)(F)C(F)(F)C(F)(F)F)C(F)(F)C(F)(F)C(F)(F)F
not listed: [7] | [8]
inactive: all other assays above

FC(F)(F)C(F)(F)C(F)(F)C(F)(F)CCI
not listed: [7] | [8]
inactive: all other assays above

OCC(F)(F)C(F)(F)C(F)(F)C(F)(F)C(F)(F)C(F)F
not listed: [7] | [8]
inactive: all other assays above

O=C(O)C=C(C(F)(F)F)C(F)(F)F
active: [2] 46 µM and 43.1 µM | [3] 30 µM | [6] 21.8 µM and 16.2 µM
inactive: [1] | [4] | [5]

OCCCC(F)(F)C(F)(F)C(F)(F)C(F)(F)C(F)(F)C(F)(F)C(F)(F)F
active: [1] 20.4 µM and 20.1 µM | [2] 18.3 µM and 48.6 µM | [3] 23.6 µM and 20.6 µM | [4] 21 µM and 25.9 µM | [5] 18.8 µM and 36.4 µM | [6] 51.2 µM and 50.4 µM

CCc1c(Br)c(Br)c(Br)c(Br)c1Br
active: [6] 20 µM
not listed: [7] | [8]
inactive: all other assays above

CCCCCCC(C)OC(=O)CCCCC(=O)OC(C)CCCCCC (stereo unspecified)
not listed: [7] | [8]
inactive: all other assays above

FC(F)(Br)C(F)(F)C(F)(F)C(F)(F)C(F)(F)C(F)(F)Br
not listed: [8]
inactive: all other assays above

Oc1ccc(Nc2ccccc2)cc1
active: [1] 16.7 µM | [2] 13.4 µM | [3] 22.5 µM | [4] 20 µM | [5] 14.3 µM | [7] 30.1 µM
inactive: [6]

CCCCOCCOCCOC(=O)CCCCC(=O)OCCOCCOCCCC
not listed: [7] | [8]
inactive: all other assays above

FC(F)(F)C(F)(F)C(F)(F)C(F)(F)C(F)(F)C(F)(F)C(F)(F)I
active: [6] 4.15 µM and 4.24 µM
not listed: [7] | [8]
inactive: all other assays above

NC(=O)C(F)(F)C(F)(F)C(F)(F)C(F)(F)F
not listed: [7] | [8]
inactive: all other assays above

C=CC(F)(F)C(F)(F)C(F)(F)C(F)(F)C(F)(F)C(F)(F)C(F)(F)C(F)(F)C=C
not listed: [7] | [8]
inactive: all other assays above

C=CC/C=C/C/C=C/C/C=C/C
not listed: [8]
inactive: all other assays above

COC(=O)CCC(F)(F)C(F)(F)C(F)(F)C(F)(F)F
not listed: [7] | [8]
inactive: all other assays above
